Results: PubChem BioAssay (Tox21)
Values joined by “and” are separate entries in the source; they are usually repeats but may differ in a detail not shown here. Equal values may be shown once. Results filed as inconclusive are left out. Where a call stands in place of a potency, no number is given. A structure can be active in one record and inactive in another. Active and inactive are the calls of the source. Unless noted, calls follow the shape of the dose curve; as a rule, active = well fitted curve in the direction sought with a large enough effect in the repeat runs; inconclusive = weak or mixed curves; inactive = no such curve, though single readings can be large; an effect the other way counts as inactive or inconclusive.

Legend:
[1] = target: Progesterone receptor (Homo sapiens) (UniProt P06401); assay: qHTS assay to identify small molecule agonists of the progesterone receptor (PR) signaling pathway (AID 1346784; calls by dose curve; also: nearly all actives have a fitted effect of over 30% in size; also: potency is read from the fitted curve at half-maximal effect)
Chain of Progesterone receptor (Homo sapiens) (P06401 whole entry, looked up): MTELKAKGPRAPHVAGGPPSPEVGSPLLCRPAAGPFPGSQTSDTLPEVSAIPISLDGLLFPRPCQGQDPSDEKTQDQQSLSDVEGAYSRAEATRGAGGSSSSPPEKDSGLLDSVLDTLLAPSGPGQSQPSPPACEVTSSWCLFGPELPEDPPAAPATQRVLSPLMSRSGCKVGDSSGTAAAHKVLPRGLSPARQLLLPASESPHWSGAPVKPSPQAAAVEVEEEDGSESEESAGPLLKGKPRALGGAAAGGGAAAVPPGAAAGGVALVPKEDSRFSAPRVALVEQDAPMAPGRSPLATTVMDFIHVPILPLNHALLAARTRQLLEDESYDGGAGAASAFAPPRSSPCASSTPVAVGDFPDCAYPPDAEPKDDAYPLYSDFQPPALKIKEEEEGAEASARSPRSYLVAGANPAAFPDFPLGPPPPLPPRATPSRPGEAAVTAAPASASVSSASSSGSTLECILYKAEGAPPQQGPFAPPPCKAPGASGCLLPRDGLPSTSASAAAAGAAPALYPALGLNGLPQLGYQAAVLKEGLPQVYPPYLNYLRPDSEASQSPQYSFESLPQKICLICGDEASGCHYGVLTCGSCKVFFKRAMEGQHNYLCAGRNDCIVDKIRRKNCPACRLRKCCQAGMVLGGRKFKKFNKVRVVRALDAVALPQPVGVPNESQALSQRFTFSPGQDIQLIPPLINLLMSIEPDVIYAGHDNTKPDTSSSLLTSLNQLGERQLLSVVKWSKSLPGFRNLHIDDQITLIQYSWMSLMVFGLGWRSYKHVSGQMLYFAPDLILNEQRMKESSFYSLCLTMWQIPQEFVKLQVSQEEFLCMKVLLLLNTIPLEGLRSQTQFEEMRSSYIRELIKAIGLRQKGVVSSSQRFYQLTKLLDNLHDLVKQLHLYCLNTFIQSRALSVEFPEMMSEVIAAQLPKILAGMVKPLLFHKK
In short: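 Seed PR-UAS-bla HEK 293T cells (2% charcoal-stripped FBS), incubate 6 hr at 37C; add compounds in DMSO, 16 hr at 37C; add LiveBLAzer B/G substrate, 2 hr RT; read fluorescence intensity.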

[2] = target: Progesterone receptor (Homo sapiens) (UniProt P06401); assay: qHTS assay to identify small molecule antagonists of the progesterone receptor (PR) signaling pathway (AID 1346795; active = well fitted inhibition curve with a large enough effect in the signal ratio in the repeat runs, not every such curve was filed as active; the % refers to the signal ratio; also: potency is read from the fitted curve at half-maximal effect)
In short: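 Screening used a GripTite HEK293T line with PR-responsive UAS-beta-lactamase. Cells were challenged with compound in the presence of 1 nM R5020 final for 16 hr at 37C; B/G FRET substrate, 2 hr room temperature, fluorescence.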

[3] = qHTS assay to identify small molecule antagonists of the TGF-beta/Smad signaling pathway - cell viability counter screen (AID 1346824); also: nearly all actives have a fitted effect of over 50% in size; also: potency is read from the fitted curve at half-maximal effect
In short: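 SBE-bla HEK 293T cells were plated overnight at 37 C, then given compounds in DMSO plus TGF-beta1 (added as 0.25 ng/mL solution) for 5 hr. After the bla read, CellTiter-Glo was added to the same wells and luminescence read after 30 min at room temperature.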

[4] = qHTS assay to identify small molecule agonists of the TGF-beta/Smad signaling pathway - cell viability counter screen (AID 1346829); also: nearly all actives have a fitted effect of over 45% in size; also: potency is read from the fitted curve at half-maximal effect
In short: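 SBE-bla HEK 293T cells plated overnight, compound exposure 5 hr at 37 C. Viability read in the same wells by CellTiter-Glo luminescence after 30 min at room temperature, following the beta-lactamase read.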

[5] = qHTS assay to identify small molecule agonists of the estrogen receptor alpha (ER-alpha) signaling pathway in the presence of an antagonist - cell viability counter screen (AID 1259386);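 also: cells exposed to compounds for 22 h at 37 °C before the viability read; nearly all actives have a fitted effect of over 30% in size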; also: potency is read from the fitted curve at half-maximal effect
In short: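 Cells are starved of estrogens for 5 days in charcoal-stripped serum, seeded for 24hr and co-treated with ICI-182,780 (10.0nM final) and test compounds. After 22hr at 37C, viability is read as CellTiter-Fluor fluorescence.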

[6] = qHTS assay to identify small molecule agonists of the progesterone receptor (PR) signaling pathway - cell viability counter screen (AID 1346799; calls by dose curve; also: nearly all actives have a fitted effect of over 45% in size; also: potency is read from the fitted curve at half-maximal effect)
In short: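 Using the same plates as the PR reporter screen, HEK293T PR-UAS-bla cells received compounds for 16 hr at 37C and were then lysed with CellTiter-Glo; luminescence was read 30 min later at room temperature.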

[7] = target: Thyrotropin-releasing hormone receptor (Homo sapiens) (UniProt P34981); assay: qHTS assay to identify small molecule antagonists of the thyrotropin-releasing hormone receptor (TRHR) signaling pathway (AID 1346877; active = well fitted inhibition curve with a large enough effect in the repeat runs, not every such curve was filed as active; also: potency is read from the fitted curve at half-maximal effect)
Chain of Thyrotropin-releasing hormone receptor (Homo sapiens) (P34981 whole entry, looked up): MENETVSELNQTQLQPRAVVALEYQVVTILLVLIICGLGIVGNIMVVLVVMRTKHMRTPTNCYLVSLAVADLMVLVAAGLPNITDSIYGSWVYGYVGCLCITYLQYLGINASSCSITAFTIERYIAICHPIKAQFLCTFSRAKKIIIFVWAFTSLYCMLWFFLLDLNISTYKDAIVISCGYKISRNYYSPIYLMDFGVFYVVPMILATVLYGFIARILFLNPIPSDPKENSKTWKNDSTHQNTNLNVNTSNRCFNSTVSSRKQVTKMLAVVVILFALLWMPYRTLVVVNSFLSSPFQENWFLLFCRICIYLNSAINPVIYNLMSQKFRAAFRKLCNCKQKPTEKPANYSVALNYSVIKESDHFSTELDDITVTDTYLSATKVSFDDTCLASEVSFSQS
In short: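 Cells (TRHR-HEK293) are plated and kept 18 h at 37 °C/5% CO2. A calcium-sensitive dye is added for 2 h, compound follows for 5 min at room temperature, and TRH is then given at 1 nM final.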

[8] = target: Thyrotropin-releasing hormone receptor (Homo sapiens) (UniProt P34981); assay: qHTS assay to identify small molecule agonists of the thyrotropin-releasing hormone receptor (TRHR) signaling pathway (AID 1346891; calls by dose curve; also: potency is read from the fitted curve at half-maximal effect;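 as to activation: HEK293 cells expressing TRHR with calcium dye readout; series mostly up to about 58 µM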)
In short: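 Overnight-plated (18 h, 37 °C, 5% CO2) TRHR-Hek293 cells; 2 h calcium dye at 37 °C; compound in DMSO; 3-min kinetic fluorescence read.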

[9] = qHTS assay to identify small molecule agonists of the TGF-beta/Smad signaling pathway (AID 1346859; active = well fitted activation curve with a large enough effect in the signal ratio in the repeat runs, not every such curve was filed as active; the % refers to the signal ratio; also: series mostly up to about 77 µM)
In short: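 Beta-lactamase reporter activity downstream of Smad binding elements was measured in stably transfected HEK 293T cells; compounds were incubated for 5 hr, substrate for 2 hr at room temperature.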

[10] = qHTS assay to identify small molecule antagonists of the progesterone receptor (PR) signaling pathway - cell viability counter screen (AID 1346798); also: series mostly up to about 92 µM; nearly all actives have a fitted effect of over 50% in size
In short: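 Measures cytotoxicity in parallel with the PR antagonist reporter read: HEK293T PR-UAS-bla cells get compound and R5020 for 16 hr, and remaining viable cells are quantified by CellTiter-Glo luminescence.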

With `CCCCCCCCCCn1cc[n+](C)c1` the Potency [1] was “inactive”, the Potency [2] was 31.4 µM (active) and 48.5 µM (active) and 27.3 µM (active) and the Potency [3] was “inactive”. The Potency [4] was “inactive”.
For `O=C(O)CCl`, the Potency [5] was “inactive”, the Potency [1] was “inactive” and the Potency [2] was “inactive”. The Potency [6] was “inactive”, the Potency [3] was “inactive” and the Potency [4] was “inactive”. For the same molecule, the Potency [7] was “inactive” and the Potency [8] was “inactive”.
For `O=C(O)C(Cl)Cl`, the Potency [5] was “inactive”, the Potency [1] was “inactive” and the Potency [2] was “inactive”. The Potency [6] was “inactive”, the Potency [3] was “inactive” and the Potency [4] was “inactive”. For the same molecule, the Potency [7] was “inactive” and the Potency [8] was “inactive”.
For `CCCCCCCCCCCCn1cc[n+](C)c1`, the Potency [1] was “inactive” and the Potency [2] was 27.5 µM (active) [middle of 4 runs].
With `CC(=O)[O][Hg][c]1ccccc1` the Potency [5] was 7.63 µM (active) and 13.7 µM (active) and 26.6 µM (active), the Potency [2] was 2.15 µM (active) and the Potency [6] was 5.4 µM (active) and 5.45 µM (active) and 5.96 µM (active). For the same molecule, the Potency [3] was 7.69 µM (active) and 8.71 µM (active) and 10.7 µM (active) and the Potency [4] was 8.63 µM (active) and 7.76 µM (active) and 9.52 µM (active).
In the case of `COCC(=O)N(c1c(C)cccc1C)C(C)C(=O)OC` (stereo not given), the Potency [5] is reported as “inactive”, the Potency [1] is reported as “inactive” and the Potency [2] is reported as “inactive”. The Potency [6] was “inactive”, the Potency [3] was “inactive” and the Potency [4] was “inactive”. The Potency [7] was “inactive” and the Potency [8] was “inactive”.
With `O=c1nc(O)n(Cl)c(=O)n1Cl` the Potency [5] was “inactive”, the Potency [1] was “inactive” and the Potency [2] was “inactive”. The Potency [6] was “inactive”, the Potency [3] was “inactive” and the Potency [4] was “inactive”. The Potency [7] was “inactive” and the Potency [8] was “inactive”.
For `Cc1cc(Cl)ccc1OCC(=O)O`, the Potency [5] was “inactive”, the Potency [1] was “inactive” and the Potency [2] was “inactive”. The Potency [6] was “inactive”, the Potency [3] was “inactive” and the Potency [4] was “inactive”. For the same molecule, the Potency [9] was “inactive”.
With `C1CCC(NC2CCCCC2)CC1` the Potency [5] was “inactive”, the Potency [1] was “inactive” and the Potency [2] was “inactive”. For the same molecule, the Potency [6] was “inactive”, the Potency [3] was “inactive” and the Potency [4] was “inactive”. The Potency [7] was “inactive” and the Potency [8] was “inactive”.
For `O=C(O)CC(O)(CC(=O)O)C(=O)O`, the Potency [5] was “inactive”, the Potency [1] was “inactive and 87.8 nM (active)” and the Potency [2] was “inactive”. For the same molecule, the Potency [6] was “inactive”, the Potency [3] was “inactive” and the Potency [4] was “inactive”. The Potency [9] was “inactive”, the Potency [7] was “inactive” and the Potency [8] was “inactive”.
In the case of `Oc1ccccc1-c1ccccc1`, the Potency [5] is reported as “inactive”, the Potency [1] is reported as “inactive” and the Potency [2] is reported as “inactive”. For the same molecule, the Potency [6] was “inactive”, the Potency [3] was “inactive” and the Potency [4] was “inactive”. The Potency [9] was “inactive”, the Potency [7] was “inactive” and the Potency [8] was “inactive”.
With `CNC` the Potency [5] was “inactive”, the Potency [1] was “inactive” and the Potency [2] was “inactive”. The Potency [6] was “inactive”, the Potency [3] was “inactive” and the Potency [4] was “inactive”. For the same molecule, the Potency [7] was “inactive” and the Potency [8] was “inactive”.
For `C=CCOC(Cn1ccnc1)c1ccc(Cl)cc1Cl` (stereo not given), the Potency [5] was “inactive”, the Potency [1] was “inactive” and the Potency [2] was 6.13 µM (active) and 6.68 µM (active). For the same molecule, the Potency [6] was 27.4 µM (active) and 21.7 µM (active) and 18.8 µM (active), the Potency [3] was “inactive” and the Potency [4] was “inactive”. The Potency [9] was “inactive”, the Potency [7] was “inactive” and the Potency [8] was “inactive”.
In the case of `CCCCn1cc[n+](C)c1`, the Potency [5] is reported as “inactive”, the Potency [10] is reported as “inactive” and the Potency [6] is reported as “inactive”. For the same molecule, the Potency [3] was “inactive”, the Potency [4] was “inactive” and the Potency [9] was “inactive”.
With `O=C(O)C(Cl)(Cl)Cl` the Potency [5] was “inactive”, the Potency [1] was “inactive” and the Potency [2] was “inactive”. The Potency [6] was “inactive”, the Potency [3] was “inactive” and the Potency [4] was “inactive”. For the same molecule, the Potency [7] was “inactive” and the Potency [8] was “inactive”.
With `C[C@]12CCC(=O)C=C1CC[C@@H]1[C@@H]2CC[C@]2(C)C(=O)CC[C@@H]12` the Potency [5] was “inactive”, the Potency [1] was “inactive” and the Potency [6] was “inactive and 61.1 µM (active)”. For the same molecule, the Potency [3] was “inactive”, the Potency [4] was “inactive” and the Potency [9] was “inactive”. The Potency [7] was “inactive” and the Potency [8] was “inactive”.
For `CCCC[n+]1cccc(C)c1`, the Potency [5] was “inactive”, the Potency [1] was “inactive” and the Potency [2] was “inactive”. For the same molecule, the Potency [6] was “inactive”, the Potency [3] was “inactive” and the Potency [4] was “inactive”. For the same molecule, the Potency [7] was “inactive” and the Potency [8] was “inactive”.
With `CN(C)[C@@H]1C(=O)C(C(N)=O)=C(O)[C@@]2(O)C(=O)C3=C(O)c4c(O)cccc4[C@@](C)(O)[C@H]3[C@H](O)[C@@H]12` the Potency [5] was “inactive”, the Potency [6] was “inactive” and the Potency [3] was “inactive”. The Potency [4] was “inactive” and the Potency [9] was “inactive”.
With `CCCCCCCCn1cc[n+](C)c1` the Potency [1] was “inactive”, the Potency [2] was “inactive” and the Potency [10] was “inactive”. The Potency [3] was “inactive”, the Potency [4] was “inactive” and the Potency [9] was “inactive”.
For `CCOP(=S)(OCC)Oc1ccc2c(C)c(Cl)c(=O)oc2c1`, the Potency [5] was “inactive”, the Potency [1] was “inactive” and the Potency [6] was “inactive”. For the same molecule, the Potency [3] was “inactive”, the Potency [4] was “inactive” and the Potency [7] was “inactive”. For the same molecule, the Potency [8] was “inactive”.
For `Nc1ccccc1`, the Potency [5] was “inactive”, the Potency [1] was “inactive” and the Potency [2] was “inactive”. The Potency [6] was “inactive”, the Potency [3] was “inactive” and the Potency [4] was “inactive”. The Potency [7] was “inactive” and the Potency [8] was “inactive”.
For `CCCn1cc[n+](C)c1`, the Potency [5] was “inactive”, the Potency [1] was “inactive” and the Potency [2] was “inactive”. The Potency [6] was “inactive”, the Potency [3] was “inactive” and the Potency [4] was “inactive”. The Potency [9] was “inactive”, the Potency [7] was “inactive” and the Potency [8] was “inactive”.
In the case of `CCCC[n+]1ccc(C)cc1`, the Potency [5] is reported as “inactive”, the Potency [6] is reported as “inactive and 60.8 µM (active)” and the Potency [4] is reported as “inactive”. For the same molecule, the Potency [7] was “inactive and 24 µM (active)” and the Potency [8] was “inactive and 15.5 µM (active)”.
With `CCCC[n+]1ccccc1` the Potency [5] was “inactive”, the Potency [1] was “inactive” and the Potency [2] was “inactive”. For the same molecule, the Potency [6] was “inactive”, the Potency [3] was “inactive” and the Potency [4] was “inactive”. The Potency [9] was “inactive”.
For `O=S(=O)(O)O`, the Potency [5] was “inactive”, the Potency [6] was “inactive” and the Potency [3] was “inactive”. For the same molecule, the Potency [4] was “inactive”.
In the case of `CC(=O)O`, the Potency [5] is reported as “inactive”, the Potency [1] is reported as “inactive and 392 nM (active)” and the Potency [2] is reported as “inactive”. For the same molecule, the Potency [6] was “inactive”, the Potency [3] was “inactive” and the Potency [4] was “inactive”. For the same molecule, the Potency [9] was “inactive”.
With `CCCCn1cc[n+](C)c1C` the Potency [5] was “inactive”, the Potency [1] was “inactive” and the Potency [2] was “inactive”. The Potency [6] was “inactive”, the Potency [3] was “inactive” and the Potency [4] was “inactive”. The Potency [9] was “inactive”.
In the case of `COP(=O)(OC)OC=C(Cl)Cl`, the Potency [5] is reported as “inactive”, the Potency [1] is reported as “inactive” and the Potency [2] is reported as “inactive”. For the same molecule, the Potency [6] was “inactive”, the Potency [3] was “inactive” and the Potency [4] was “inactive”. For the same molecule, the Potency [7] was “inactive” and the Potency [8] was “inactive”.
With `Nc1ccc(-c2ccc(N)c(Cl)c2)cc1Cl` the Potency [5] was “inactive”, the Potency [6] was “inactive” and the Potency [3] was “inactive”. The Potency [4] was “inactive”, the Potency [7] was “inactive” and the Potency [8] was “inactive”.
In the case of `CCC(=O)C(CC(C)N(C)C)(c1ccccc1)c1ccccc1` (stereo not given), the Potency [5] is reported as “inactive”, the Potency [1] is reported as “inactive” and the Potency [2] is reported as “inactive”. The Potency [6] was 43.5 µM (active) and the Potency [4] was “inactive”.
For `COP(=O)(OC)C(O)C(Cl)(Cl)Cl` (stereo not given), the Potency [5] was “inactive”, the Potency [1] was “inactive” and the Potency [10] was “inactive”. The Potency [6] was “inactive”, the Potency [3] was “inactive” and the Potency [4] was “inactive”. The Potency [7] was “inactive” and the Potency [8] was “inactive”.
For `Nc1ccc(Cl)cc1`, the Potency [5] was “inactive”, the Potency [1] was “inactive” and the Potency [6] was “inactive”. For the same molecule, the Potency [3] was “inactive”, the Potency [4] was “inactive” and the Potency [7] was “inactive”. The Potency [8] was “inactive”.
For `N#CS`, the Potency [5] was “inactive”, the Potency [1] was “inactive” and the Potency [2] was “inactive”. For the same molecule, the Potency [6] was “inactive”, the Potency [3] was “inactive” and the Potency [4] was “inactive”. For the same molecule, the Potency [7] was “inactive” and the Potency [8] was “inactive”.
